Experimental findings from PubChem BioAssay (NCI) are described below.

SMILES strings stand for the structures. Compounds without any hit were thinned out: in the full panel of roughly 79,000, 15% have a hit. A number with no mark means an inactive call. Activity calls are given as the source filed them. Cut-off read from the data, not from the text of the source: active = growth inhibition above about 70%; inactive = the rest.

Assay [1] can be described thus: NCI Yeast Anticancer Drug Screen. Data for the rad50 strain (AID 155).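 Note: 0% = growth of vehicle-only cultures of the same strain.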 The conditions noted are these: S. cerevisiae rad50 strain growth inhibition, hits give high values. The method, boiled down: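 Genetically altered yeast (DNA repair pathway); compound treatment; growth inhibition vs vehicle ctrl.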
Assay [2] in a line: NCI Yeast Anticancer Drug Screen. Data for the mec2-1 strain (AID 157). Particulars: S. cerevisiae mec2-1 strain, hits give high values. The gist of the method: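 Readout is yeast growth inhibition, normalised to vehicle-treated controls, in the mec2-1 strain exposed to compound.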
The nature of assay [3]: NCI Yeast Anticancer Drug Screen. Data for the sgs1 mgt1 strain (AID 161).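 Note: 0% = growth of cultures given vehicle only.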 Particulars: S. cerevisiae sgs1 mgt1 strain, hits give high values. The method, boiled down: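 Compounds are added to genetically altered yeast, and growth is compared with cultures given vehicle alone to give percent inhibition.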
Assay [4] can be described thus: NCI Yeast Anticancer Drug Screen. Data for the cln2 rad14 strain (AID 165).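 Note: 0% = growth equal to vehicle treated cultures.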 Particulars: S. cerevisiae cln2 rad14 strain, hits give high values. The gist of the method: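 Relative to vehicle controls, growth inhibition of compound-treated cln2 rad14 yeast was recorded.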
Assay [5] is described as follows: NCI Yeast Anticancer Drug Screen. Data for the bub3 strain (AID 167). Particulars: S. cerevisiae bub3 mutant strain, hits give high values. The method, boiled down:
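Yeast carrying a defined mutation is treated with each compound, and growth is compared with that of vehicle-exposed cells to give inhibition.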

Assay [6] can be described thus: NCI Yeast Anticancer Drug Screen. Data for the mlh1 rad18 strain (AID 175). The conditions noted are these: S. cerevisiae mlh1 rad18 strain growth inhibition, hits give high values. The method, boiled down:
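Test agents were incubated with a yeast strain of defined genotype (DNA damage repair defect). Inhibition of growth was derived by comparison with vehicle-exposed cultures.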

[7] abbreviates: at 5.0 µM (retest, dose inferred, filed as 0.5).
Where [8] appears, read: at 50.0 µM (retest, dose inferred, filed as 5.0).

Take `BrC(Br)=C1C(=C(Br)Br)C(Br)C1Br` (stereo not given): the growth inhibition in assay [1] (setting [7]) was 31%; in assay [1] (setting [8]) it was 69%; in assay [1] (at 50.0 µM) it was 61.6%; in assay [2] (setting [7]), -10%; in assay [2] (setting [8]), 59%; in assay [2] (at 50.0 µM) it was 77.4% (active). Besides, the growth inhibition was 72% (active) in assay [3] (setting [7]); 94% (active) in assay [3] (setting [8]); 83.8% (active) in assay [3] (at 50.0 µM); 19% in assay [4] (setting [7]); 53% in assay [4] (setting [8]); 55% in assay [4] (at 50.0 µM). Moreover, the growth inhibition in assay [5] (setting [7]) is 18%; in assay [5] (setting [8]), 66%; in assay [5] (at 50.0 µM) it was 73% (active); in assay [6] (setting [7]), 40%; in assay [6] (setting [8]), 71% (active); in assay [6] (at 50.0 µM), 71.6% (active).

As to `C/C=C/C/S(=N\S(=O)(=O)c1ccc(C)cc1)c1ccccc1` (stereo not given), the growth inhibition in assay [1] (setting [7]) is 4%; in assay [1] (setting [8]), 93% (active); in assay [1] (at 50.0 µM), 96.7% (active); in assay [2] (setting [7]), 4%; in assay [2] (setting [8]), 88% (active); in assay [2] (at 50.0 µM), 95.5% (active). Besides, the growth inhibition in assay [3] (setting [7]) was 11%; in assay [3] (setting [8]) it was 97% (active); in assay [3] (at 50.0 µM) it was 81.5% (active); in assay [4] (setting [7]), 1%; in assay [4] (setting [8]) it was 73% (active); in assay [4] (at 50.0 µM), 40.9%. The growth inhibition is -7% in assay [5] (setting [7]); 97% (active) in assay [5] (setting [8]); 94.7% (active) in assay [5] (at 50.0 µM); 5% in assay [6] (setting [7]); 95% (active) in assay [6] (setting [8]); 93.3% (active) in assay [6] (at 50.0 µM).

Take `Cc1cc2c(c(C(N)=O)c1C)-c1cccc(F)c1C2=O`: the growth inhibition is 4% in assay [1] (setting [7]); 47% in assay [1] (setting [8]); 77.4% (active) in assay [1] (at 50.0 µM); 4% in assay [2] (setting [7]); 20% in assay [2] (setting [8]); 7.15% in assay [2] (at 50.0 µM). Besides, the growth inhibition in assay [3] (setting [7]) is 20%; in assay [3] (setting [8]), 20%; in assay [3] (at 50.0 µM) it was 37.6%; in assay [4] (setting [7]) it was -1%; in assay [4] (setting [8]), 14%; in assay [4] (at 50.0 µM), 75.5% (active). In addition, the growth inhibition in assay [5] (setting [7]) is 2%; in assay [5] (setting [8]), 32%; in assay [5] (at 50.0 µM), 16%; in assay [6] (setting [7]), 1%; in assay [6] (setting [8]), 32%; in assay [6] (at 50.0 µM), 90.5% (active).

In the case of `COc1ccc(NCCN(C)C)c2c(=O)c3ccccc3sc12`, the growth inhibition was 13% in assay [1] (setting [7]); 53% in assay [1] (setting [8]); 90.4% (active) in assay [1] (at 50.0 µM); 1% in assay [2] (setting [7]); 45% in assay [2] (setting [8]); 37.4% in assay [2] (at 50.0 µM). Besides, the growth inhibition was -1% in assay [3] (setting [7]); 39% in assay [3] (setting [8]); 41.6% in assay [3] (at 50.0 µM); -3% in assay [4] (setting [7]); 16% in assay [4] (setting [8]); -1.05% in assay [4] (at 50.0 µM). Moreover, the growth inhibition is -7% in assay [5] (setting [7]); 0% in assay [5] (setting [8]); 50.2% in assay [5] (at 50.0 µM); -3% in assay [6] (setting [7]); 43% in assay [6] (setting [8]); 69.4% in assay [6] (at 50.0 µM).

As to `Nc1cc(Cl)c2c(c1)Cc1ccccc1-2`, the growth inhibition was 3% in assay [1] (setting [7]); 96% (active) in assay [1] (setting [8]); 76.8% (active) in assay [1] (at 50.0 µM); 2% in assay [2] (setting [7]); 95% (active) in assay [2] (setting [8]); 9.45% in assay [2] (at 50.0 µM). The growth inhibition is 7% in assay [3] (setting [7]); 96% (active) in assay [3] (setting [8]); 84.8% (active) in assay [3] (at 50.0 µM); -7% in assay [4] (setting [7]); 94% (active) in assay [4] (setting [8]); -22.4% in assay [4] (at 50.0 µM). Moreover, the growth inhibition in assay [5] (setting [7]) was -6%; in assay [5] (setting [8]) it was 94% (active); in assay [5] (at 50.0 µM), 70.8% (active); in assay [6] (setting [7]), 0%; in assay [6] (setting [8]) it was 94% (active); in assay [6] (at 50.0 µM), 86.8% (active).

As to `C=CC(c1ccccc1)[C@@]1(OC(C)=O)C(=O)C(=O)OC1C1COC(C)(C)O1` (stereo not given in full), the growth inhibition in assay [1] (setting [7]) is 62%; in assay [1] (setting [8]), 98% (active); in assay [1] (at 50.0 µM) it was 86.3% (active); in assay [2] (setting [7]) it was 75% (active); in assay [2] (setting [8]), 98% (active); in assay [2] (at 50.0 µM), 77.7% (active). Also, the growth inhibition was 65% in assay [3] (setting [7]); 100% (active) in assay [3] (setting [8]); 88.3% (active) in assay [3] (at 50.0 µM); 30% in assay [4] (setting [7]); 94% (active) in assay [4] (setting [8]); 86.9% (active) in assay [4] (at 50.0 µM). Moreover, the growth inhibition in assay [5] (setting [7]) is 84% (active); in assay [5] (setting [8]), 100% (active); in assay [5] (at 50.0 µM), 85.1% (active); in assay [6] (setting [7]) it was 81% (active); in assay [6] (setting [8]), 98% (active); in assay [6] (at 50.0 µM) it was 90.4% (active).

For the compound `CCNc1cc2c3c(c1)CCCN3CCC2`, the growth inhibition in assay [1] (setting [7]) was 15%; in assay [1] (setting [8]), 40%; in assay [1] (at 50.0 µM), -15.7%; in assay [2] (setting [7]) it was 13%; in assay [2] (setting [8]), 27%; in assay [2] (at 50.0 µM), -20.7%. Moreover, the growth inhibition in assay [3] (setting [7]) is 14%; in assay [3] (setting [8]), 18%; in assay [3] (at 50.0 µM), -1.15%; in assay [4] (setting [7]), 20%; in assay [4] (setting [8]) it was 24%; in assay [4] (at 50.0 µM), -46.1%. Further, the growth inhibition was 15% in assay [5] (setting [7]); 30% in assay [5] (setting [8]); -17% in assay [5] (at 50.0 µM); 17% in assay [6] (setting [7]); 51% in assay [6] (setting [8]); -10.7% in assay [6] (at 50.0 µM).

On to `COc1cc2c(cc1O)-c1c(cnn1-c1ccccc1)CCC2`, for which the growth inhibition is -7% in assay [1] (setting [7]); 85% (active) in assay [1] (setting [8]); 95.5% (active) in assay [1] (at 50.0 µM); -5% in assay [2] (setting [7]); 93% (active) in assay [2] (setting [8]); 96% (active) in assay [2] (at 50.0 µM). Also, the growth inhibition in assay [3] (setting [7]) was 2%; in assay [3] (setting [8]), 88% (active); in assay [3] (at 50.0 µM) it was 97.4% (active); in assay [4] (setting [7]), -17%; in assay [4] (setting [8]) it was 88% (active); in assay [4] (at 50.0 µM), 55%. Also, the growth inhibition in assay [5] (setting [7]) was -7%; in assay [5] (setting [8]) it was 86% (active); in assay [5] (at 50.0 µM) it was 93.3% (active); in assay [6] (setting [7]), -8%; in assay [6] (setting [8]), 92% (active); in assay [6] (at 50.0 µM), 97.6% (active).

As to `O=C(Nc1ccc(C2=NCCN2)cc1)c1cc(C(=O)Nc2ccc(C3=NCCN3)cc2)cc(C(=O)Nc2ccc(C3=NCCN3)cc2)c1`, the growth inhibition in assay [1] (setting [7]) was 37%; in assay [1] (setting [8]), 96% (active); in assay [1] (at 50.0 µM), 99% (active); in assay [2] (setting [7]), 5%; in assay [2] (setting [8]) it was 94% (active); in assay [2] (at 50.0 µM), 99% (active). Moreover, the growth inhibition in assay [3] (setting [7]) is 16%; in assay [3] (setting [8]) it was 95% (active); in assay [3] (at 50.0 µM) it was 98.8% (active); in assay [4] (setting [7]), 13%; in assay [4] (setting [8]) it was 62%; in assay [4] (at 50.0 µM) it was 90.1% (active). Moreover, the growth inhibition was 23% in assay [5] (setting [7]); 99% (active) in assay [5] (setting [8]); 98.8% (active) in assay [5] (at 50.0 µM); 25% in assay [6] (setting [7]); 98% (active) in assay [6] (setting [8]); 99% (active) in assay [6] (at 50.0 µM).

As for `O=C(NCCCCC(NC(=O)OCc1ccccc1)C(=O)Nc1ccc(Nc2ccc(NC(=O)C(CCCCNC(=O)OCc3ccccc3)NC(=O)OCc3ccccc3)cc2)cc1)OCc1ccccc1` (stereo not given), the growth inhibition in assay [1] (setting [7]) was 0%; in assay [1] (setting [8]), -12%; in assay [1] (at 50.0 µM) it was 99% (active); in assay [2] (setting [7]), -3%; in assay [2] (setting [8]), -13%; in assay [2] (at 50.0 µM) it was 99.5% (active). The growth inhibition is -2% in assay [3] (setting [7]); -29% in assay [3] (setting [8]); 99.4% (active) in assay [3] (at 50.0 µM); -1% in assay [4] (setting [7]); 0% in assay [4] (setting [8]); 87.7% (active) in assay [4] (at 50.0 µM). Also, the growth inhibition was 2% in assay [5] (setting [7]); 34% in assay [5] (setting [8]); 99.1% (active) in assay [5] (at 50.0 µM); -1% in assay [6] (setting [7]); -12% in assay [6] (setting [8]); 98.4% (active) in assay [6] (at 50.0 µM).
